In PMC3795721, “Screening for Protein-DNA Interactions by Automatable DNA-Protein Interaction ELISA”:

target: AT4G31550 (Arabidopsis thaliana, UniProt Q9SV15 228-325); experiment: DPI-ELISA; DPI-ELISA, streptavidin 384-well plate, 1-2 pmol biotinylated dsDNA per well, crude native E. coli extract, anti-His detection; buffer as in Brand et al. [46],; high values mean tight binding; conditions: tags: C-terminal His (pET-DEST42); label: 5' biotin on forward strand; dsDNA, one strand shown
Sequence (Q9SV15 228-325): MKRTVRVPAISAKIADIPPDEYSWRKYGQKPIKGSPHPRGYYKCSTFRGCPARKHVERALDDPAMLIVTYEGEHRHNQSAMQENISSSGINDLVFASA

| Sequence | binding signal |
| --- | --- |
| AAAAAATTACGTTTGTATTTGTAAAA | 0.555 ± 0.0636 absorbance |
| AAAAAATTCCGCGTGTATGTGTACGTAAAA | 0.72 ± 0.212 absorbance |
| AAAAAAGGTGAGGAAGTTGGGTATGGAAAA | 0.64 ± 0.0566 absorbance |
| AAAAAATAATATCGATACTCATGCCCAAAA | 0.685 ± 0.134 absorbance |
| AAAAAATCCCTGCTCCCCTGGTTCCTAAAA | 0.45 ± 0.141 absorbance |
| AAAAAAACTCAACTAGTGAACCACCAAAA | 0.625 ± 0.0636 absorbance |
| AAAAAACTTCTAGTTTATGCTTCCGTAAAA | 0.69 ± 0.141 absorbance |
| AAAAAAAGGTCATTGCTGCTGGTGTTAAAA | 0.735 ± 0.106 absorbance |
| AAAAAAATGCGCCCTTTCTGACATAAAAAA | 0.615 ± 0.106 absorbance |
| AAAAAACCCGCCGTCGTGATTATCACAAAA | 0.73 ± 0.0707 absorbance |
| AAAAAATCTTCTTGTTTCTTATTTCTAAAA | 0.625 ± 0.12 absorbance |
| AAAAAAACTCTAGGTCAATATTATTCAAAA | 3.11 ± 0.636 absorbance |
| AAAAAAGGGGTCCTTTTCCAATGTCTAAAA | 0.605 ± 0.0495 absorbance |
| AAAAAATCCTATCTTGGCTTTGGCCTAAAA | 0.65 ± 0.156 absorbance |
| AAAAAAGATCTAGGCCTTGGGACTCAAAAA | 0.415 ± 0.0636 absorbance |
| AAAAAAAAATTTCGAGCCTCGGCGTAAAAA | 0.49 ± 0.0849 absorbance |
| AAAAAATTTGCGCTTCATCCTGCCCCAAAA | 0.715 ± 0.106 absorbance |
| AAAAAAGCTTCGCGCCAGCGGGAAAA | 0.695 ± 0.0636 absorbance |
| AAAAAAAGTATCAAAGCCTAGGGCTGAAAA | 0.605 ± 0.205 absorbance |

| Sequence | binding signal |
| --- | --- |
| AAAAAACATTCCTAGTTCATGTTACTAAAA | 0.665 ± 0.134 absorbance |
| AAAAAAGCTCATGGCCCTGAGGATCTAAAA | 0.73 ± 0.113 absorbance |
| AAAAAAGGCTGTGGCCAATGTTCGTAAAAA | 0.55 ± 0.0566 absorbance |
| AAAAAAACGGGTTGTGAATGTGGAAGAAAA | 0.575 ± 0.148 absorbance |
| AAAAAATCACAATACCTTCTCGTCATAAAA | 0.58 ± 0.113 absorbance |
| AAAAAATATGCTACTCCACCTTGATGAAAA | 0.67 ± 0.156 absorbance |
| AAAAAATGCCCATGTGCACCCGTACGAAAA | 0.56 ± 0.0849 absorbance |
| AAAAAAAATACTGCGCACTTGCACTCAAAA | 0.6 ± 0.127 absorbance |
| AAAAAAGCGCGAATTCTAGAACTATAAAAA | 0.57 ± 0.113 absorbance |
| AAAAAAAGTGGCCGCTAGTCAACTCAAAAA | 3.46 ± 0.389 absorbance |
| AAAAAACATGTCGCACCTGTACTAACAAAA | 0.66 ± 0.127 absorbance |
| AAAAAAGGCGGTCGTAGTTGTGGGAGAAAA | 1.14 ± 0.0849 absorbance |
| AAAAAATCGGGGATCCGGGCGGTTGCAAAA | 0.665 ± 0.12 absorbance |
| AAAAAAGCATATCTTCAGAACTTGCCAAAA | 0.625 ± 0.0778 absorbance |
| AAAAAATGCTATCCGTGTCTATGCCAAAAA | 0.54 ± 0.0707 absorbance |
| AAAAAAACGCTCAAGTCTATCAGTAGAAAA | 0.74 ± 0.141 absorbance |
| AAAAAAGCCCCTTGCGCCTCTCTACCAAAA | 0.62 ± 0.0424 absorbance |
| AAAAAAGGTAGTCACATTACGAGGGTAAAA | 0.555 ± 0.0354 absorbance |
| AAAAAATTAGCTTATCCTTGCTTGTGAAAA | 0.655 ± 0.134 absorbance |
